Screening data from PubChem.
HT1080 IDH1KD tx: qHTS for induction of synthetic lethality in tumor cells producing 2HG: qHTS for the HT-1080-IDH1KD cell line; HT-1080 IDH1 knockdown viability, ATP luminescence, 48 h; Potency, µM (doses to about 46.1 µM), for the others: at the highest dose activity, negative = toxicity, usual class: cytotoxic; hit rate 2% among 360,000; AID 686971, 2013;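 note: 0% = DMSO wells and -100% = cell-free medium wells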
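HT-1080-IDH1KD cells (IDH1 knocked down), 750/well in RPMI with 5% FBS, treated with compound 48 h at 37 degrees C. Viability by CellTiter-Glo luminescence, normalised to DMSO and no-cell wells; concentration-response curves classed.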
KB-3-1 tox: qHTS assay for MDR1-selective chemotherapeutics: Primary screen using the parental adenocarcinoma cell KB-3-1; KB-3-1 viability, CellTiter-Glo ATP luminescence, 72 h; Potency, µM (titrated, usually from 46.1 µM), actives largely listed as cytotoxic; hit rate 1.4% among 400,000; AID 1347075, 2019; note: nearly all actives have a fitted effect of over 60% in size
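Luminescent ATP read-out (CellTiter-Glo) measures survival of drug-naive KB-3-1 cells after 72 h compound exposure at 37 °C. Titration series was screened from lowest to highest concentration, with DMSO vehicle plates as background controls.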
TDP1 cell CPT: qHTS for Inhibitors of human tyrosyl-DNA phosphodiesterase 1 (TDP1): qHTS in cells in presence of CPT; Potency, µM (top dose mostly 46.2 µM), without a hit: top-dose activity change, negative = growth inhibition, most hits filed as inhibitors; hit rate 12% among 420,000; chicken DT40 Tdp1-/-;hTDP1 cells + 20 nM CPT, ATP luminescence, 48 h; AID 686979, 2013; note: nearly all actives have a fitted effect of over 55% in size
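Chicken DT40 Tdp1-/- cells stably complemented with human TDP1 were seeded at 400 cells/well in medium containing 20 nM camptothecin, exposed to pin-transferred compounds, and grown at 37 °C for at least 48 hr. Viability was read as ATP luminescence.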
HT1080NT lethal: qHTS for induction of synthetic lethality in tumor cells producing 2HG: qHTS for the HT-1080-NT fibrosarcoma cell line; Potency, µM (titrated, usually from 46.1 µM), for inactives: at the top dose activity, negative = less viability, most hits filed as cytotoxic; hit rate 1.6% among 360,000; HT-1080-NT fibrosarcoma viability, CellTiter-Glo ATP luminescence, 48 h; AID 686970, 2013;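 note: NT is the 2HG producing partner of a matched IDH1 knockdown line; 0% = DMSO-treated cells and -100% = media-only wells without cells; nearly all actives have a fitted effect of over 55% in size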
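Viability by CellTiter-Glo luminescence after 48 h compound exposure at 37C of HT-1080-NT cells (750/well, RPMI, 5% FBS). % activity scaled between DMSO wells and medium-only wells, then curve-fitted and categorized by curve class.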
KB-V1 cytotox: qHTS assay for MDR1-selective chemotherapeutics: Primary screen using the drug-selected MDR subline cells KB-V1. KB-V1 MDR cells viability, CellTiter-Glo, 72 h. Potency, µM (series often up to 46.1 µM), most hits filed as cytotoxic. hit rate 3.4% among 400,000. AID 1347076, 2019; note: nearly all actives have a fitted effect of over 60% in size
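KB-V1, DMEM (no phenol red) + 10% FBS; cpd pin-transferred, titration series; 72 h, 37 degrees C; CellTiter-Glo, luminescence. Data normalized, curve-fit.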
DT40 TDP1 no CPT: qHTS for Inhibitors of human tyrosyl-DNA phosphodiesterase 1 (TDP1): qHTS in cells in absence of CPT. DT40 Tdp1-/- hTDP1 cells, no CPT, ATP luminescence, 48 h. Potency, µM (highest dose often 46.2 µM), for inactives: at the highest dose activity change, negative = growth inhibition, most hits filed as inhibitors. hit rate 15% among 420,000. AID 686978, 2013; note: nearly all actives have a fitted effect of over 55% in size
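Stably hTDP1-transfected Tdp1-null chicken DT40 cells were treated with library compounds minus camptothecin and grown for at least 48 hr at 37 °C, after which cellular ATP was quantified by luminescence.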
* hit, by the source's call; i = inactive; u = inconclusive; x = no result given; [ ] = remark or other dose. Sampled rows, rich in hits. Any-hit rate of the full collection: about 19%. Calls come from the whole dose curve; as a rule, active = well fitted curve in the direction sought with a large enough effect; inconclusive = small, poorly fitted or top-dose-only effect, or another doubt; inactive = no such curve, though single readings can be large; an effect the other way counts as inactive or inconclusive. Unless noted, % is set by controls: 0 for no effect and ±100 for the full control effect; potency is the fitted concentration of half-maximal effect.

SMILES | HT1080 IDH1KD tx | KB-3-1 tox | TDP1 cell CPT | HT1080NT lethal | KB-V1 cytotox | DT40 TDP1 no CPT
Cc1cc(/C=C(\C#N)C(=O)NCCc2c[nH]c3ccccc23)c(C)n1C | -14% | i | u | -1% | i | u
O=C(Nc1ccc(OCC(F)(F)C(F)F)c(C(F)(F)F)c1)c1ccc(Cl)cc1 | 15µM* | u | 23µM* | 26µM* | u | u
CC(C)C(=O)N1CCC1(C)C(=O)NCc1ccc(F)cc1Cl (centres undefined) | 3% | i | u | -3% | i | -10%
C/C(CC(C)(C)c1ccccc1)=N\NS(=O)(=O)c1ccccc1 | 8% | i | 7% | 11% | u | -6%
Cn1cccc1/C=N/NC(N)=S | 15% | i | u | 3% | i | 21µM*
COc1ccc(CCNCC(=O)Nc2ccc(C)c(S(=O)(=O)N(C)C)c2)cc1 | -29% | i | -30% | -10% | u | 4.6µM*
CCCn1c(-c2cccs2)nc2nc3ccccc3nc21 | 2% | i | 18µM* | 2% | i | 16µM*
CC(C)Sc1ccc(C(=O)Nc2ccc(F)cc2F)cn1 | -26% | i | u | -6% | i | 23µM*
CN(CC(=O)Nc1ccc(N2CCOCC2)cc1)C(=O)CCc1ccccc1Cl | -7% | i | u | -1% | u | -29%
CCOC(=O)CCNC(=O)N1CCCC(Cc2ccccc2)(C(=O)OCC)C1 (centres undefined) | -4% | i | u | -7% | i | -5%
CN(CCO)C(=O)c1cn(C2CCN(Cc3c(F)cccc3Cl)CC2)nn1 | x | x | -16%[9.04 µM] | x | x | -9%
CCOC(=O)c1ccc(-n2c(CN3CCC(C(N)=O)CC3)nc3ccc([N+](=O)[O-])cc3c2=O)cc1 | -3% | i | u | 0% | i | -11%
NC(=NC(=O)c1ccc(OCC(F)(F)F)nc1)c1ccccc1 | -2% | i | -29% | -1% | i | u
COc1ccc(/C=C2/SC(=O)N(CCNC(=O)C3COc4ccccc4O3)C2=O)cc1 (centres undefined) | 4% | i | u | -1% | u | 21µM*
N#C/C(=C\c1ccc(N2CCOCC2)o1)C(=O)Nc1ccc(O)cc1 | -8% | i | u | 0% | i | 29µM*
Cc1cccc(C)c1-n1ncc(C(=O)O)c1C1CCN(C(=O)OC(C)(C)C)CC1 | x | i | -1% | x | i | -2%
COc1ccc(CN2CCC(n3nccc3NC(=O)C3CC3)CC2)cc1O | 3% | i | 9% | -1% | i | -5%
CN(CC(=O)Nc1cccc(F)c1)C(=O)CCCc1cccs1 | 3% | i | 0% | 6% | i | -16%
CCN(Cc1ccccc1)C(=O)Cc1c[nH]c2ccccc12 | -13% | i | 3% | -5% | i | -23%
Nc1ncnc2c1ncn2[C@@H]1O[C@H](CNCc2ccc(-c3cc(C(F)(F)F)ccc3Cl)o2)[C@@H](O)[C@H]1O | -6% | i | u | -2% | i | u
O=[N+]([O-])c1ccc(N2CCN(C(=S)Nc3cccc(F)c3)CC2)cc1 | -20% | i | 8.2µM* | -1% | i | 9.2µM*
CCSC(=O)N1c2ccc(OC)cc2C=CC1C#N (centres undefined) | u | 0.65µM* | 0.0082µM* | 0.46µM* | 0.73µM* | 0.0052µM*
Cc1cccc(NC(=O)c2c(Br)sc3c2CCCC3)c1 | x | i | u | x | i | 23µM*
CC1CCN(C(=O)c2ccc(Br)c(S(=O)(=O)N3CCOCC3)c2)CC1 | 0% | i | -4% | 5% | i | u
CC(NC1CCCC1)C(=O)Nc1ccccc1-c1ccccc1 (centres undefined) | 0% | i | 1% | 4% | 12µM* | -20%
SMILES | HT1080 IDH1KD tx | KB-3-1 tox | TDP1 cell CPT | HT1080NT lethal | KB-V1 cytotox | DT40 TDP1 no CPT
COc1ccc(/C=C2/Sc3ccc(C(=O)NCCN4CCCCCC4)cc3NC2=O)cc1 | -1% | i | 3.7µM* | -7% | u | 3.3µM*
CCN(CC)S(=O)(=O)c1cc(-c2nnc(-c3ccc(Br)cc3)o2)ccc1Br | 1%[9.24 µM] | i | 15µM* | 2% | u | 9.2µM*
O=C(CCCCCn1c(=S)[nH]c2cc3c(cc2c1=O)OCO3)N1CCN(C2CCCCC2)CC1 | 0% | i | u | -4% | 21µM* | u
CCOc1ccc(Cl)cc1-c1cc(C(=O)NCc2ccccc2)[nH]n1 | u | i | 12µM* | u | i | u
COc1ccc(C(=O)/C=C/c2ccc(F)cc2)c(OC(=O)c2ccc([N+](=O)[O-])cc2)c1 | u | i | u | u | u | 21µM*
O=C(c1noc2c1CCc1ccccc1-2)N1CCCc2ccccc21 | -23% | i | u | 0%[9.24 µM] | i | u
O=C(NCCN1CCN(c2ccccc2)CC1)Nc1cccc(Cl)c1 | 18µM* | i | u | 21µM* | i | u
CC(NC(=O)c1cccc(F)c1)C(c1cccs1)N1CCN(C)CC1 (centres undefined) | 5% | i | 5% | 7% | u | -5%
CC1CCc2nc3ccccc3c(C(=O)OCC(=O)NC3CCS(=O)(=O)C3)c2C1 (centres undefined) | u | i | -2% | -25% | i | -27%
COc1cc2c(cc1OC)N1C(=O)CC(OCC(=O)O)C3C4CC5(CCN5C(=O)C4=O)C2C31 (centres undefined) | 1% | i | 8% | 0% | i | 6%
COCCNC(=O)c1nn(-c2ccc(Cl)cc2)nc1CO | x | x | -15% | x | x | 2%
CC(C)Oc1ccc(-c2cc(C(=O)NCCN3CCOCC3)c3ccccc3n2)cc1 | -15% | i | u | -3% | i | u
CC1CCCCN1C(=O)CSc1nnc(-c2cccnc2)o1 (centres undefined) | 12% | i | 8% | 4% | i | -9%
COc1ccc(C(CNC(=O)c2ccc(Cl)c(S(=O)(=O)N3CCCC3)c2)N2CCCC2)cc1 (centres undefined) | -2% | i | -20% | -12% | u | u
CCS(=O)c1ccccc1C(=O)OCC(=O)Nc1cccc(S(=O)(=O)N2CCCCC2)c1 (centres undefined) | -5% | u | 12µM* | -9%[9.24 µM] | i | 5.8µM*
COC(=O)C1=C(C)N(CC2CC2)C(=NCc2cccc(Cl)c2)N[C@H]1c1ccccc1 | -26% | i | 16µM* | -8% | i | u
